Reference: paper PMC4336329 (PLoS ONE, 2015)
In all, about 310,000 compounds went through this assay and about 14,000 (4.5%) showed an effect of 50% or more. The effect is printed as a negative number. Shown is part of a subset that was picked to be rich in strong results.

Each molecule was assayed against human ether-à-go-go-related gene (hERG) potassium channel (human, UniProt Q12809) (assay: primary screen, population patch clamp on CHO cells stably expressing hERG; higher = less effect of the substance).
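Note: peak tail current of the secondary pulse compared with the same well before compound.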

Sequence of human ether-à-go-go-related gene (hERG) potassium channel (Q12809 whole entry, looked up): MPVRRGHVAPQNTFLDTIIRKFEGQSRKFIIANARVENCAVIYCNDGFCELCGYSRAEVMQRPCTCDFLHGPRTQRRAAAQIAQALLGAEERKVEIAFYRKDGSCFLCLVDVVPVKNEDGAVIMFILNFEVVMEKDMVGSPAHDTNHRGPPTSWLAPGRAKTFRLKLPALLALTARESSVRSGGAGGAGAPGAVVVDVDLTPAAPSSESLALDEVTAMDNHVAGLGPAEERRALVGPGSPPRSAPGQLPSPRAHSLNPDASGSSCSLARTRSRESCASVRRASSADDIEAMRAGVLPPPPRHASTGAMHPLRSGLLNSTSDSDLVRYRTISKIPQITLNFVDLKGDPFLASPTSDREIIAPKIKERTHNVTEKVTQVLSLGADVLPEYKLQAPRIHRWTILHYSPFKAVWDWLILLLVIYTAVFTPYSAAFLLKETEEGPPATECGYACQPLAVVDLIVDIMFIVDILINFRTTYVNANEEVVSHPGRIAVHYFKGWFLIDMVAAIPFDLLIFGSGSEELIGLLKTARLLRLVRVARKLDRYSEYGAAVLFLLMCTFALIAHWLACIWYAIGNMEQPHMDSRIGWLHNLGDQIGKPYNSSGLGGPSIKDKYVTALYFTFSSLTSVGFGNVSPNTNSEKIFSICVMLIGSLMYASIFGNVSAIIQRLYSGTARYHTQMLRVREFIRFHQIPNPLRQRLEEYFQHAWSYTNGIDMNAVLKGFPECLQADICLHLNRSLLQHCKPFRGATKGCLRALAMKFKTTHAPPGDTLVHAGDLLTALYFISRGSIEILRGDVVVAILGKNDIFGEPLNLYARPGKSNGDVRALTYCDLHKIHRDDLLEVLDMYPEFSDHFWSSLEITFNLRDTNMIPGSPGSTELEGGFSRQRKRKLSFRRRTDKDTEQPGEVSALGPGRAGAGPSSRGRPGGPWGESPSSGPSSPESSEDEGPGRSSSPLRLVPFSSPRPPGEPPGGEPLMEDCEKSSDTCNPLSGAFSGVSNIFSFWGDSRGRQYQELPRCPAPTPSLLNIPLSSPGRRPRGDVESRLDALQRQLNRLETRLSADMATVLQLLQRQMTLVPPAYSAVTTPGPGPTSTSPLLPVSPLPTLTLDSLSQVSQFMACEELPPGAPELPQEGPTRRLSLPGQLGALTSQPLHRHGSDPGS

Compound	hERG current change (%, negative = inhibition) at 10uM [%]
O=C1CCN(CCc2ccccc2)CCN1[C@H](CSc1ccccc1)Cc1ccccc1	-77.1
CN(C)CCCN(C(=O)c1ccc([N+](=O)[O-])s1)c1nc2cc3c(cc2s1)OCCO3.Cl	-71.3
COc1cc2c3c(c1)/C(=C1/SC(=S)NC1=O)C(=O)N3C(C)(C)C=C2C	2.71
C#CCOCCOCCOCCNc1nc(N2CCN(C(=O)[C@H]([C@@H](C)CC)n3cc(CCCC[NH3+])nn3)CC2)nc(N2CCN(C(=O)[C@H](CCCC[NH3+])n3cc(CC(C)O)nn3)CC2)n1.[Cl-] (stereo partly drawn)	14.3
O=c1ccn(Cc2ccccc2Cl)cc1	8.8
CC1CN(C(=O)/C=C/c2ccc3c(c2)OCO3)CC(C)O1 (stereo not drawn)	-21
CCn1cc(C(=O)NCc2ccco2)c(=O)c2cc(S(=O)(=O)N3CCCC3)ccc21	-4.37
Cc1cc(C)c2nc(C(F)(F)F)c(C#N)c(N)c2c1	17.4
CC1CCc2sc(C(=O)Nc3ccc(N4CCOCC4)cc3)cc2C1 (stereo not drawn)	11.6
Cc1ccc(CNC(=O)CCCn2nc(C)c3c(C)n(-c4ccccc4)nc3c2=O)cc1	5.48
C=CCn1c(O)c(C=Nc2ccc(N(CC)CC)cc2)c(=O)[nH]c1=O	-7.13
Cc1c(C(=O)NCCc2ccccc2)oc2ccccc12	1.98
COc1ccc(C(OCC(O)CNCCc2ccc(S(N)(=O)=O)cc2)c2ccc(OC)cc2)cc1 (stereo not drawn)	-43.2
Cc1c(C(=O)N2CCC3(CC2)OCCO3)sc2ncnc(N3CCN(c4ccccn4)CC3)c12	-44.2
COc1cccc(CN2CCN(Cc3cccc(Oc4ccccc4)c3)CC2)c1OC.O=C(O)C(=O)O	-21.7
CCN(Cc1ccncc1)C(=O)c1cccs1	2
C=CCN1C(=O)CSc2ccc(C(=O)NCc3ccc(F)cc3)cc21	-21.3
CCC(CC)C(=O)Nc1cc(C(=O)NCCc2ccccc2)ccc1Cl	-8.24
Fc1ccc(CNCCc2ccc3c(c2)OCO3)cc1	-3.52
O=C1CCN(Cc2ccccc2)CCN1CCOc1ccccc1	-10.4
CCOc1ccc(/C=C2/C(=O)NC(=O)N(CCc3ccc(F)cc3)C2=O)cc1	8.76
Cc1ccc(C(=O)C(C)OC(=O)CCN=C2NS(=O)(=O)c3ccccc32)cc1 (stereo not drawn)	6.4
CN1/C(=C\C=C(C#N)C#N)C(C)(C)c2ccccc21	11.5

Compound	hERG current change (%, negative = inhibition) at 10uM [%]
CSCCCNC(=O)c1ccc(OC2CCN(C(=O)c3cccnc3)CC2)cc1	-11.4
Cc1occc1-c1nnc(SCC(=O)Nc2ccccc2)n1Cc1ccccc1	-76.3
O=C(Cn1cnc2c(nc3n2CCCCC3)c1=O)Nc1cccc(C(F)(F)F)c1	-52.3
O=C(CN1CCN(c2ccccc2)CC1)Nc1cccc([N+](=O)[O-])c1	2.69
Cc1cccc2[nH]c(CN(C)Cc3nc(CC4CC4)no3)nc12	-11.8
O=C(/C=C/c1ccc([N+](=O)[O-])cc1)N1CCN(S(=O)(=O)c2ccccc2)CC1	-34.1
CC(=O)Nc1nnc(COc2ccc(Cl)cc2)s1	30.7
COc1ccc(CNC(=O)CN2CCC(n3nnc4cc(F)ccc43)CC2)cc1	-68
O=C(CCc1nc2cccnc2n1Cc1ccccc1)NCCc1ccc(Cl)cc1	-78.6
CCN(CC(=O)NCc1ccc(Cl)cc1)C(=O)CCOc1ccccc1C	-71
COc1ccc(-c2nc(NC(C)=O)sc2-c2ccccc2)cc1	34.7
Cc1ccnc(N2CCC(C(=O)NNC(=O)COc3cccc4ccccc34)CC2)n1	11.2
CC(C)(C)SCCNC(=O)c1ccc(Cl)c(S(=O)(=O)N2CCOCC2)c1	-6.74
O=C(COC(=O)c1c[nH]c2ccccc12)Nc1ccc([N+](=O)[O-])cc1	-0.338
N#C/C(=C\c1ccccc1)C(=O)NC1CC1	11.3
COC(/C=C/Nc1ccc(Br)cc1)=C(C#N)C#N	-39.3
CCc1ccc(S(=O)(=O)Nc2c(NC3CCCCC3)c3ccccc3oc2=O)cc1	-3.7
CC(=O)NC(=O)NC1CSCC1OC(C)=O (stereo not drawn)	15.8
COc1cc(/C=C/C(=O)Nc2nnc(CC(C)C)s2)cc(OC)c1OC	-27.8
CCOC(=O)C1CCN(CCCSc2ccc(C)cc2)CC1.Cl	-71
O=C(CNc1cc(S(=O)(=O)N2CCCC2)ccc1OCC(F)(F)F)Nc1cc(Cl)cc(Cl)c1	6.5
CC1(C)CC(=O)C2=C(C1)NC(=O)NC2c1ccccc1Cl (stereo not drawn)	16.3
CC(C)CN1CCC(=O)N(CCSc2ccc(Br)cc2)CC1	-61.3

Compound	hERG current change (%, negative = inhibition) at 10uM [%]
CCN(CC(=O)NCc1cccs1)C(=O)COc1ccc(C(C)=O)cc1	-45.1
Cc1cccc(CN2C3=NCCCN3c3ccccc32)c1.Cl	-57.4
COc1ccc(/C=C(\NC(=O)c2ccccc2)C(=O)N/N=C/c2cccnc2)cc1	-5.03
COC(=O)c1ccc(Cn2nc(-c3ccc(C)cc3)ccc2=O)cc1	23.5
Cc1ccc(NC(=O)CSc2ccc3nnc(-c4cccnc4)n3n2)cc1	-53.1
Clc1ccc(-c2nnc3n2CCCS3)cc1	6.34
CCCCOP(=O)(c1ccc(N(C)C)cc1)C(O)c1ccc(C(C)C)cc1 (stereo not drawn)	-13
C=CCNC(=O)c1cnn(-c2ccccc2)c1-c1ccccc1	10.4
COc1cccc(N=Nc2c(C)[nH]n(-c3ccccc3)c2=O)c1	10.1
COC(=O)CCSCC(=O)Nc1cc(C)on1	-14.4
CN1CCN(C(c2ccc(Cl)cc2)c2cc(Cl)c3cccnc3c2O)CC1 (stereo not drawn)	7.12
CCOc1ccc(NS(=O)(=O)c2ccc(Cl)c(C(=O)N(C)Cc3cccnc3)c2)cc1	-25.9
C[C@H]1C=C(C(=O)N2CCN(Cc3ccc4c(c3)OCO4)CC2)O[C@@H](OCc2ccc(CO)cc2)C1	-70.7
CN1CCN(Cc2nc3ccccc3c(=O)n2Cc2nc(-c3ccc4ccccc4c3)cs2)CC1	-6.55
CCOC(=O)c1cc(C)[nH]c(=S)c1C#N	-23.4
CCOc1ccc(CN2CCC(n3nccc3NC(=O)CCCc3ccccc3)CC2)cc1	-78.2
CC(=O)N1c2ccc(Cl)cc2C2OCCC2C1c1ccco1 (stereo not drawn)	9.11
Cc1ccc(C(=O)N/C(=C\c2cccs2)C(=O)NCCCN2CCOCC2)cc1	-61.4
O=C(CCC(F)(F)F)N1CCC(CO)(CCc2ccccc2)CC1	-12
Cc1ccc(OCC(=O)NCCc2c[nH]c3ccccc23)cc1	17.1
CC1(C)Cc2cccc(OCC(=O)OCC(=O)c3ccccc3)c2O1	1.43
CC1CCC(C(C)C)C(OC(=O)Cn2c(-c3ccc(Cl)cc3)[n+](C)c3ccccc32)C1.[Cl-] (stereo not drawn)	-82.9
Cc1oc2nc(SCC(=O)NC3CCCCC3)nc(N)c2c1C	-14.8

Compound	hERG current change (%, negative = inhibition) at 10uM [%]
COc1ccc2[nH]c(=O)c(CN(c3ccccc3)S(=O)(=O)c3ccccc3)cc2c1	11.2
COc1ccccc1N1CCN(CCCCOc2c(OC)cccc2OC)CC1.O=C(O)C(=O)O	-57.9
Cc1ccccc1-c1nc(CN2CCN(C(=O)c3ccco3)CC2)c(C)o1	-5.18
Cc1cccc2cc(CN(CCN(C)C)C(=S)Nc3ccccc3)c(=O)[nH]c12	-24
CCC(C(=O)NC1CCCCC1)n1c2ccccc2c2nc(=O)cc(C)n21 (stereo not drawn)	10.4
CCC(C)(C)c1ccc(OCC(=O)N(C)C)c(C(C)(C)CC)c1	-4.24
Cc1oc2c(c(C)cc3oc(=O)c(CC(=O)N[C@H](C(=O)O)C(C)C)c(C)c32)c1C	15.2
CCc1sc(C(=O)N2CCN(CC(=O)Nc3cccc(F)c3)CC2)cc1C	-65
CCN(CC)CCNC(=O)C(C)c1nn(CC)c(=O)c2ccccc12.Cl (stereo not drawn)	7.49
CC(=O)C(Sc1ccc2nnc(-c3ccc(F)cc3)n2n1)C(C)=O	8.13
COc1ccc(C(=O)C2CCN(C(=O)c3ccc(F)cc3)CC2)cc1	-28.5
CCOc1cc(CNc2ncn[nH]2)ccc1OCC(=O)NC(C)(C)C	5.22
CCN1CCN(c2ccc([N+](=O)[O-])cc2C(=O)OC)CC1	-63.7
COC(=O)/C=C1\SC(=NC(=O)c2cccc(Cl)c2)NC1=O	-79.5
C=CCNc1nc(N2CCOCC2)c(C#N)c2c1CN(C)CC2	-14.1
COc1ccc(CCN(C(=O)c2cccc(F)c2)C2CC(=O)N(c3ccccc3)C2=O)cc1 (stereo not drawn)	-38.5
COc1ccc(C)cc1NC(=O)C(=O)N/N=C(\C)CC(=O)Nc1cccnc1	2.77
Cc1sc2ncnc(NCC(O)c3ccc([N+](=O)[O-])cc3)c2c1C (stereo not drawn)	-71.6
CCC(O)CNc1nc(SC)nc2sc3c(c12)CCN(C)C3 (stereo not drawn)	0.847
COc1ccccc1NC(=O)C1CCN(S(=O)(=O)c2cccs2)CC1	-7.13
CN(C)/C=C/C(=O)c1ccc(N2CCN(c3ncc(C(F)(F)F)cc3Cl)CC2)cc1	-6.08
